Assay results as given in PubChem BioAssay (EPA / NIEHS).
Active and inactive are the calls of the source. The calls were made as follows: active = hit-call score of the fitted dose curve at least 0.9, where 1 is the maximum; inactive = score below 0.9.

assay: ATG_M_19_CIS: Attagene CIS-FACTORIAL HepG2 Assay for M19 Transcription Factor (Internal Marker) (AID 2282939); conditions: HepG2 Attagene CIS-FACTORIAL M19 internal marker reporter; actives raise or lower the signal
Experimental: ATG_CIS is a cell-based, multiplexed-readout assay that uses HepG2, a human liver cell line, with measurements taken at 24 hours after chemical dosing in a 24-well plate.ATG_M_19_CIS is one of 52 assay component(s) measured or calculated from the ATG_CIS assay. It is designed to make measurements of mRNA induction, a form of inducible reporter, as detected with fluorescence intensity signals by Reverse transcription polymerase chain reaction (RT-PCR) and Capillary electrophoresis technology.Data from the assay component ATG_M_19_CIS was analyzed into 1 assay endpoint. This assay endpoint, ATG_M_19_CIS, was analyzed with bidirectional fitting relative to DMSO as the negative control and baseline of activity. Using a type of inducible reporter, measures of mRNA for gain or loss-of-signal activity can be used to understand the background control at the transcription factor-level as they relate to the gene . Furthermore, this assay endpoint can be referred to as a secondary readout, because this assay has produced multiple assay endpoints where this one serves a background control function. To generalize the intended target to other relatable targets, this assay endpoint is annotated to the background measurement intended target family, where the subfamily is internal marker.
Human liver HepG2 cells are transiently transfected with multiple reporter transcription units (MRTUs) in 6-well plates using FuGene 6 reagent (Roche; 3 ml FuGene/1 mg DNA). The MRTU constructs are regulated by a cis-regulating element (promoter). […] A major difference between the CIS and TRANS system is that in CIS activities of endogenous TFs are measured, whereas the TRANS assay evaluates changes in activities of exogenous, chimeric NR-Gal4 proteins. […] At the end of 24 hour incubation, total RNA was isolated using TriZol reagent (Invitrogen). The isolated RNA is then reverse-transcribed using oligo(dT) primer and Mo-MLV reverse transcriptase (Invitrogen) with DNAse I (Ambion) treatment for 30 min. The one-tenth of the produced cDNA was amplified by PCR using Taq DNA polymerase (Invitrogen) and two reporter sequence-specific primers. The PCR products were fluorescently labeled by primer extension with 6-arboxyfluorescein (6-FAM) 5'-labeled reporter sequence-specific primer (2 min at 95 C, 20 s at 68 C and 10 min at 72 C) and these products were digested with 5U of HpaI (New England Biolabs) for 2h at 37 C. The fragments were purified using Qiaquick PCR columns (Qiagen), analyzed on an ABI 3130xL genetic analyzer (Applied Biosystems) with peak positions identified by using a set of X-rhodamine (ROX)-labeled MapMarker1000 molecular weight standards (BioVentures). The raw capillary electrophoresis data was processed using Attagraph software (Attagene).

Row | SMILES | outcome
1 | Cc1ccc(N=C=O)cc1N=C=O | inactive
2 | CNC(=O)Oc1cccc2c1OC(C)(C)C2 | inactive
3 | O=C1CCCO1 | inactive
4 | Clc1ccc(C(c2ccc(Cl)cc2)C(Cl)(Cl)Cl)cc1 | inactive
5 | OCCCl | inactive
6 | O=P(OCCCl)(OCCCl)OCCCl | inactive
7 | c1ccc2c(c1)oc1ccccc12 | inactive
8 | CC(C)N(Cc1ccccc1)C(=O)C(C)(C)C | inactive
9 | CCCCC(CC)COC(=O)c1ccc(C(=O)OCC(CC)CCCC)c(C(=O)OCC(CC)CCCC)c1 (stereo not given) | inactive
10 | OCCOCCO | inactive
11 | ClC1=C(Cl)C2(Cl)C3C(Cl)C=CC3C1(Cl)C2(Cl)Cl (stereo not given) | inactive
12 | COC(=O)c1ccccc1N | inactive
13 | CC(C)(C)OOC(C)(C)CCC(C)(C)OOC(C)(C)C | inactive
14 | COC(=O)Nc1nc2ccccc2[nH]1 | inactive
15 | C=CCc1ccc2c(c1)OCO2 | inactive
16 | CCCCCCCCOC(=O)c1ccc(C(=O)OCCCCCCCC)c(C(=O)OCCCCCCCC)c1 | inactive
17 | O=C(Oc1ccc(Br)cc1)N1CCN2CCC1CC2 | inactive
18 | CN(C)[C@@H]1C(=O)C(C(N)=O)=C(O)[C@@]2(O)C(=O)C3=C(O)c4c(O)cccc4[C@@](C)(O)[C@H]3C[C@@H]12 | inactive
19 | C[C@]12C=CC3=C4CCC(=O)C=C4CC[C@H]3[C@@H]1CC[C@@H]2O | inactive
20 | CC(C)(C)C(O)(CCc1ccc(Cl)cc1)Cn1cncn1 (stereo not given) | inactive

Row | SMILES | outcome
21 | O=C(Nc1ccccc1)c1ccccc1I | inactive
22 | Oc1ccc2ccc3cccc4ccc1c2c34 | inactive
23 | CCOc1cccc(C2(N3CCN(c4ccccc4)CC3)CCC(C)CC2)c1 (stereo not given) | inactive
24 | O=[N+]([O-])C(Br)(CO)CO | inactive
25 | c1ccc(N=Nc2ccccc2)cc1 | inactive
26 | CCCCCCCCn1sccc1=O | inactive
27 | c1ccc(NNc2ccccc2)cc1 | inactive
28 | CCC(C)c1ccc(O)cc1 (stereo not given) | inactive
29 | N#CC(Br)Br | inactive
30 | CCC12COCN1COC2 | inactive
31 | C1=Cc2cccc3cccc1c23 | inactive
32 | OCCCBr | inactive
33 | Nc1ccc(Cc2ccc(N)cc2)cc1 | inactive
34 | CC(O)CCO (stereo not given) | inactive
35 | CCCCCCCCCCCCCN1CC(C)OC(C)C1 (stereo not given) | inactive
36 | Nc1ccc(Oc2ccc(N)cc2)cc1 | inactive
37 | Cc1cc(N=Nc2ccccc2C)ccc1N | inactive
38 | N#CC(Br)(Br)C(N)=O | inactive
39 | Cc1ccc([N+](=O)[O-])cc1 | inactive
40 | CN(C)C(=O)Nc1ccc(Cl)cc1 | inactive
